Test results as given in PubChem BioAssay AID1159580 (chemical genetic matrix, 2015).
Several values for one entry are separate records, joined by “and”; a condition that tells them apart may be missing. Equal values may be shown once. In all, about 5,500 compounds went through this assay and about 2,000 (36%) were called active. Roughly 18% stayed inconclusive and do not appear here. Cut-off read from the data, not from the text of the source: active = normalized growth mostly below about 0.91 (no sharp cut-off); inconclusive = no clear call, values can overlap the other calls; inactive = mostly above about 0.92. The list shows a part of the results.

Assay: chemical genetic growth profiling, strain panel (AID 1159580);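 note: tested at 20 µM; growth read once vehicle control cultures reached saturation at 30 °C; 1 = growth at the plate median or of vehicle wells; lower values mean less growth of the strain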
Conditions: S. cerevisiae deletion strains, growth OD

Measured: normalized growth

CCOC(=O)C(Cc1ccc(O)cc1)NC(C)=O (stereo unspecified)
inactive: locus YAL013W, strain DEP1, active compounds read low 0.99 | locus YAL021C, strain ccr4, active compounds read low 1.01 | locus YAL026C, strain drs2, active compounds read low 1.01 | locus YAL030W, strain snc1, active compounds read low 1 | locus YBL061C, strain skt5, active compounds read low 1.02 | locus YBR009C, strain hhf1, active compounds read low 0.974 | locus YBR021W, strain FUR4, active compounds read low 1.01 | locus YBR023C, strain chs3, active compounds read low 1.01 | locus YBR171W, strain sec66, active compounds read low 1.01 | locus YBR229C, strain ROT2, active compounds read low 1.01 | locus YBR231C, strain swc5, active compounds read low 1 | locus YBR279W, strain paf1, active compounds read low 1 | locus YCL011C, strain gbp2, active compounds read low 1 | locus YCL016C, strain dcc1, active compounds read low 1 | locus YCL029C, strain bik1, active compounds read low 0.999 | locus YCL069W, strain vba3, active compounds read low 0.989 | locus YCR088W, strain abp1, active compounds read low 1.01 | locus YDL005C, strain med2, active compounds read low 1.02 | locus YDL035C, strain GPR1, active compounds read low 1.02 | locus YDL040C, strain nat1, active compounds read low 1.01 | locus YDL074C, strain BRE1, active compounds read low 1.02 | locus YDL101C, strain DUN1, active compounds read low 1.02 | locus YDL134C, strain PPH21, active compounds read low 1 | locus YDL185W, strain tfp1, active compounds read low 0.993 | locus YDL192W, strain arf1, active compounds read low 0.996 | locus YDR001C, strain nth1, active compounds read low 1.01 | locus YDR069C, strain doa4, active compounds read low 0.998 | locus YDR101C, strain arx1, active compounds read low 0.996 | locus YDR137W, strain rgp1, active compounds read low 1.02 | locus YDR150W, strain NUM1, active compounds read low 1.01 | locus YDR159W, strain sac3, active compounds read low 0.985 | locus YDR162C, strain NBP2, active compounds read low 1.02 | locus YDR195W, strain ref2 1.01 | locus YDR297W, strain sur2, active compounds read low 1 | locus YDR318W, strain mcm21, active compounds read low 1.01 | locus YDR334W, strain swr1, active compounds read low 0.997 | locus YDR335W, strain msn5, active compounds read low 1.01 | locus YDR388W, active compounds read low 1.01 | locus YDR392W, strain spt3, active compounds read low 1.03 | locus YDR502C, strain sam2, active compounds read low 0.992 | locus YEL003W, strain gim4, active compounds read low 1.01 | locus YEL037C, strain rad23, active compounds read low 1 | locus YEL061C, strain CIN8 (second series), active compounds read low 0.998 | locus YEL061C, strain CIN8, active compounds read low 1.01 | locus YER015W, strain faa2, active compounds read low 1 | locus YER016W, strain bim1, active compounds read low 1.03 | locus YER110C, active compounds read low 1.01 | locus YER111C, strain swi4, active compounds read low 1.02 | locus YER155C, strain BEM2 (second series), active compounds read low 1.04 | locus YER155C, strain BEM2, active compounds read low 1 | locus YER167W, strain BCK2, active compounds read low 1.02 | locus YFR010W, strain ubp6, active compounds read low 0.987 | locus YGL078C, strain dbp3, active compounds read low 0.993 | locus YGL086W, strain mad1, active compounds read low 1 | locus YGL167C, strain pmr1, active compounds read low 1.01 | locus YGL173C, strain kem1, active compounds read low 1.01 | locus YGL227W, strain vid30, active compounds read low 1 | locus YGL240W, strain doc1, active compounds read low 1.03 | locus YGL248W, strain PDE1, active compounds read low 1.01 | locus YGL253W, strain hxk2, active compounds read low 1 | locus YGR078C, strain PAC10, active compounds read low 1.02 | locus YGR135W, strain pre9, active compounds read low 0.989 | locus YGR229C, strain SMI1, active compounds read low 1.03 | locus YGR252W, strain gcn5, active compounds read low 0.961 | locus YHR013C, strain ard1, active compounds read low 1.03 | locus YHR027C, strain rpn1, active compounds read low 1.01 | locus YHR030C, strain SLT2, active compounds read low 1.02 and 0.974 | locus YHR079C, strain IRE1 (second series), active compounds read low 1.01 | locus YHR079C, strain IRE1, active compounds read low 0.984 | locus YHR094C, strain hxt1, active compounds read low 1.01 | locus YHR129C, strain ARP1, active compounds read low 1.01 | locus YHR142W, strain chs7, active compounds read low 1.01 | locus YHR200W, strain rpn10, active compounds read low 1.01 | locus YIL066C, strain RNR3, active compounds read low 1.01 | locus YIL073C, strain SPO22, active compounds read low 1 | locus YIL125W, strain kgd1, active compounds read low 1 | locus YIR030C, strain dcg1, active compounds read low 0.997 | locus YJL092W, strain hpr5, active compounds read low 1 | locus YJL095W, strain BCK1 (second series), active compounds read low 1.03 | locus YJL095W, strain BCK1, active compounds read low 1.04 and 0.965 | locus YJL115W, strain asf1, active compounds read low 0.999 | locus YJL129C, strain trk1, active compounds read low 1.02 | locus YJL134W, strain LCB3, active compounds read low 1.02 | locus YJL154C, strain vps35, active compounds read low 1.01 | locus YJL164C, strain tpk1, active compounds read low 1 | locus YJL166W, strain qcr8, active compounds read low 0.995 | locus YJL168C, strain set2, active compounds read low 1.01 | locus YJL187C, strain SWE1 (second series), active compounds read low 1.02 | locus YJL187C, strain SWE1, active compounds read low 1.01 | locus YJR043C, strain POL32, active compounds read low 1.02 | locus YJR066W, strain TOR1, active compounds read low 0.887
